Test results as given in PubChem BioAssay AID782 (Emory University Molecular Libraries Screening Center, 2007).
Screen size: about 220,000 compounds; about 800 (0.36%) were called active.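 The calls were made as follows: active = inhibition above about 30% (limit read from the data); inactive = the rest.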 Shown is part of a subset that was picked to be rich in actives.

Biological target: Eukaryotic translation initiation factor 4E (Mus musculus) + Eukaryotic translation initiation factor 4 gamma 1 (Homo sapiens) (UniProt P63073+Q04637)
Sequence (P63073 whole entry, looked up, the tested form may be a part): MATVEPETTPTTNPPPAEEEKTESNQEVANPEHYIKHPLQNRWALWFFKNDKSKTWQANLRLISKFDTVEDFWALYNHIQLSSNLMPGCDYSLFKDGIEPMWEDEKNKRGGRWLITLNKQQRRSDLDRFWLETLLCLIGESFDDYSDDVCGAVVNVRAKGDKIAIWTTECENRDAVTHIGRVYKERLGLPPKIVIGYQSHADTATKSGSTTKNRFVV
Sequence (Q04637 whole entry, looked up, the tested form may be a part): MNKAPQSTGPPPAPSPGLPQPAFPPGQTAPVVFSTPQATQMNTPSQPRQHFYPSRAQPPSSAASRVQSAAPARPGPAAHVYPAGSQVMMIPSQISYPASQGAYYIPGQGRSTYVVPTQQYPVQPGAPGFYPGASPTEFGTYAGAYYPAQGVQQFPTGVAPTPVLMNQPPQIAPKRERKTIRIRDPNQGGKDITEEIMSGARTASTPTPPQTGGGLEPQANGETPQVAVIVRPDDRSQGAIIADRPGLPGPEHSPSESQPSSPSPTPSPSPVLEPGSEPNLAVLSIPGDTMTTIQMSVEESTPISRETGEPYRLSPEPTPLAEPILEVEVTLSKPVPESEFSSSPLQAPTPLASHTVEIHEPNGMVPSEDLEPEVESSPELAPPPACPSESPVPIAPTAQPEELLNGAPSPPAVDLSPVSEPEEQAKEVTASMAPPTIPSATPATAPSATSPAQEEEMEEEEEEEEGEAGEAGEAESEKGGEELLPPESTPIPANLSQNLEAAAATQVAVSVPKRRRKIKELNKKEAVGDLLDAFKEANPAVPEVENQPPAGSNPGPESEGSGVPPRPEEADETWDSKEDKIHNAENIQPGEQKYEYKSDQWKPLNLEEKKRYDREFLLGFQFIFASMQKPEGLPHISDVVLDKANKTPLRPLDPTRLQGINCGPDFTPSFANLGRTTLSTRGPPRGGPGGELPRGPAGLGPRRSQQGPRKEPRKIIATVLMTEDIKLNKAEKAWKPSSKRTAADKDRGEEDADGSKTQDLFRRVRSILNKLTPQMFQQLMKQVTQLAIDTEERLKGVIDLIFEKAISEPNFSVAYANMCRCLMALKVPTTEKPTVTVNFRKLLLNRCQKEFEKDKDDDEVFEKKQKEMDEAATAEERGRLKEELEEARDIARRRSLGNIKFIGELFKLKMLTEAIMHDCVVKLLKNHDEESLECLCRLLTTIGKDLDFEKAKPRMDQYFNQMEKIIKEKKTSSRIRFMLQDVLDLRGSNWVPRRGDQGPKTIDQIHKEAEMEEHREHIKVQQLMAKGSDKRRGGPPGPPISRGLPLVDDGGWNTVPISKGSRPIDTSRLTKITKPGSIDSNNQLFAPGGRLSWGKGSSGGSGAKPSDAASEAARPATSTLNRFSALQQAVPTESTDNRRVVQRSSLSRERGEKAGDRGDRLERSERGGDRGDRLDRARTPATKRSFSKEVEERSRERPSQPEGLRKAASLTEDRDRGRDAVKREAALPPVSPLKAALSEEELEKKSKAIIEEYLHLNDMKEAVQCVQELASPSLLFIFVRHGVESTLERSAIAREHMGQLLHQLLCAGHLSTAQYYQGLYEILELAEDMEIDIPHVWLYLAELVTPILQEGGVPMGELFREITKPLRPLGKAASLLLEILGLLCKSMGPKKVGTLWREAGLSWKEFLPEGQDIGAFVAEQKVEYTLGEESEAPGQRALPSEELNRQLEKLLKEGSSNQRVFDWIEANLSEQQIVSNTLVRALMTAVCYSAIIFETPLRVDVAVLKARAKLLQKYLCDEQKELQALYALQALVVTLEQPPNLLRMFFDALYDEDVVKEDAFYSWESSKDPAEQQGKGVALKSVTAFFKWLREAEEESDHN
Experiment: blockers of eIF4G binding by eIF4E – biochemical, uHTS, TR-FRET, eIF4GI fragment, primary screen (AID 782);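 also: 0% = full FRET control wells and 100% = background wells lacking eIF4GI fragment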
Conditions: TR-FRET eIF4E-eIF4GI(517-606) binding, 2 h; at 21.7 µM; hits give high values

SMILES | inhibition
COc1cc(C(=O)OCc2ccc([N+](=O)[O-])cc2)cc(OC)c1OC | -2.12% (inactive)
CCOc1ccc(C2c3[nH]c4ccccc4c3CCN2Cc2cn(CC)nc2C)cc1 (configuration not stated) | 1.87% (inactive)
CC(NCc1nc2ccccc2n1C)C12CC3CC(CC(C3)C1)C2 (configuration not stated) | 3.84% (inactive)
COc1ccc(Cc2nnc(NC(=O)Cc3cccs3)s2)cc1 | 30.8% (active)
CN=C1C=C/C(=N/N=c2\ccn(O)cc2C)C=C1C | 3.23% (inactive)
COc1ccc(N2CCN(C(=S)Nc3ccc(S(N)(=O)=O)cc3)CC2)cc1 | 2.56% (inactive)
COc1ccc(NC(=S)NC2CCS(=O)(=O)C2)cc1 (configuration not stated) | 49.7% (active)
COc1ccc(C(=O)Cn2nnc(-c3ccc(N4CCOCC4)cc3)n2)cc1OC | -9.64% (inactive)
O=C(N/N=C/c1ccc([N+](=O)[O-])cc1)c1c[nH]c2ccccc12 | -2.85% (inactive)
COc1ccc(C2C(C(=O)N3CCN(c4ccc(OC)cc4)CC3)c3ccccc3C(=O)N2C)cc1 (configuration not stated) | -1.58% (inactive)
COC(=O)c1cc2n(n1)CCCNC2=O | 2.7% (inactive)
Cc1c(CN2CCC(CO)(CCOc3ccccc3)CC2)[nH]c2ccc(Cl)cc12 | 3.73% (inactive)
C/C=C/C(=O)Nc1nnc(C(C)C)s1 | -1.19% (inactive)
C/C(=N\NC(=S)Nc1ccc(C)cc1)c1cc2ccccc2o1 | -0.73% (inactive)
C=CCn1c(N)cc(=O)nc1SCC(=O)Nc1cccc2ccccc12 | 30.1% (active)
Cc1c(Cl)cccc1NC(=O)CC1SC(=NCC2CCCO2)NC1=O (configuration not stated) | 1.68% (inactive)
Cc1ccc(Nc2nc(N)nc(CSc3nnc(C)s3)n2)cc1 | 3.78% (inactive)
COc1ccccc1OCC(=O)O/N=C(\N)c1ccccn1 | 4.41% (inactive)
COC(=O)c1c(C)[nH]c(C)c1-c1ccc([N+](=O)[O-])cc1 | 5.04% (inactive)
O=C(NNC(=S)NC(=O)c1cn(-c2ccccc2)nc1-c1ccccc1)c1ccncc1 | 0.17% (inactive)
Cc1ccc(Nc2ccc(C(N)=O)cc2[N+](=O)[O-])cc1 | -0.72% (inactive)
O=C(Nc1ccccc1C(F)(F)F)N1CCCC1c1cccnc1 (configuration not stated) | 0.48% (inactive)
O=C(CSC(=S)N1CCOCC1)c1ccccc1 | 9.18% (inactive)

SMILES | inhibition
C=CCn1c(SCC(=O)Nc2nc3ccccc3s2)nnc1-c1ccccc1O | 6.76% (inactive)
COc1ccc(NC(=O)Nc2ccc3nc(C)c(C)nc3c2)cc1 | 3.88% (inactive)
CN(C(=O)COC(=O)c1cc(-c2ccco2)nc2ccccc12)C1CCS(=O)(=O)C1 (configuration not stated) | 42.4% (active)
CCCc1c(C(=O)Nc2ccc(F)cc2)cnn1-c1ccccc1 | 2.37% (inactive)
CCOC1CS(=O)(=O)CC1OCC (configuration not stated) | -1.77% (inactive)
CCOc1cc(C(=S)N2CCOCC2)ccc1O | 30.5% [fluorescence artefact?] (active)
CCCCOc1ccc(C(=O)NCC(=O)OCC(=O)N2CCN(S(=O)(=O)c3ccc(C)cc3C)CC2)cc1 | 11.8% (inactive)
Cc1ccc(C)c2c1cc(C)c1nnc(SCC(=O)Nc3cccc(C(=O)O)c3)n12 | 92.4% (active)
CC1(C)C(c2cccs2)=[N+]([O-])C2(CCCCC2=O)N1O (configuration not stated) | -4.23% (inactive)
CC(=O)Nc1ccc(S(=O)(=O)N(C)c2ccc(OCC(=O)OCC(=O)N3CCCCC3)cc2)cc1 | -2.79% (inactive)
O=[N+]([O-])C(=c1ccc2c(c1)N1C3=C(CCCC3)CC3CCCCC31N=2)[N+](=O)[O-] (configuration not stated) | 34.6% (active)
O=C1c2ccccc2C(O)N1Cc1ccccc1Cl (configuration not stated) | 43.6% (active)
COC(=O)c1ccc(CSc2nc3ccccc3c(=O)n2-c2cccc(OC)c2)o1 | 2.4% (inactive)
S=c1[nH]nc(-c2ccco2)n1/N=C/c1ccc(Br)s1 | 49.9% (active)
CC(C)(C)CN1C(=O)C(=O)NC[C@H]1Cc1cccc2ccccc12 | 3.22% (inactive)
CC(NC(=S)NNS(=O)(=O)c1ccc(C(C)(C)C)cc1)c1ccccc1 (configuration not stated) | 96.5% (active)
O=S(=O)(c1ccc(Cl)cc1)N1CCCN(c2ccc(C(F)(F)F)cn2)CC1 | 2.55% (inactive)
Cc1nc(Cl)c(C#N)c2c1CCCC2 | 5.36% (inactive)
N#C/C(C(=O)N1CCOCC1)=C1/SC(Cc2ccc(F)cc2)C(=O)N1c1ccccc1 (configuration not stated) | 2.54% (inactive)
COc1ccc(C(=O)n2nc(-c3ccc(C)cc3)nc2N)cc1OC | -7.73% (inactive)
COc1ccc(CCNS(=O)(=O)c2cccc3cccnc23)cc1OC | 4.09% (inactive)
C=CCn1c(SCC(=O)NCc2ccccc2)nnc1-c1cc(Br)ccc1O | 4.21% (inactive)
Cc1ccc(NC(=S)NC2CCCC2)cc1 | 1.43% (inactive)

SMILES | inhibition
COc1ccc(OCC(O)CNCCNc2nccc(C(F)(F)F)n2)cc1 (configuration not stated) | -1.2% (inactive)
Cc1c(Cl)cccc1NC(=S)NCc1ccc2c(c1)OCO2 | 3.45% (inactive)
CC(C)(C)NC(=O)NC(=O)COC(=O)Cc1c(F)cccc1Cl | 0.46% (inactive)
FC(F)(F)Oc1ccc(-c2cn3cccnc3n2)cc1 | -1.02% (inactive)
CCOc1ccc(-n2cnc3c(=O)[nH]c(N)nc32)cc1 | -1.7% (inactive)
O=c1[nH]c2ccccc2n2c(-c3ccccc3)nnc12 | 52.5% [fluorescence artefact?] (active)
COc1cc2c(cc1OC)CC1(CCCCC1)N=C2 | -2.07% (inactive)
CCOc1ccccc1/C=N/NC(=O)CNC(=O)COc1ccccc1 | 0.46% (inactive)
O=C(/C=C\c1ccc2c(c1)OCO2)NC1(C(=O)Nc2ccc3c(c2)OCCO3)CCCCC1 | 3.6% (inactive)
COCCNC(=O)Nc1ccc2nc(-c3ccco3)c(-c3ccco3)nc2c1 | 53.1% (active)
O=C(COc1cccc2ccccc12)Nc1cc(S(=O)(=O)N2CCOCC2)ccc1N1CCOCC1 | -0.21% (inactive)
FC(F)(F)c1nnc2ccc(N3CCN(c4ccccc4)CC3)nn12 | 0.95% (inactive)
CC(C)(C)c1cc(C(=O)NN)n(Cc2ccc(Cl)cc2Cl)n1 | 3.29% (inactive)
CC(C)NC(=S)NN=C1CCCCCCCCCCC1 | -4.16% (inactive)
CCOc1ccc(/C=N/NC(=O)CSc2ccccn2)cc1O | -2.92% (inactive)
CC(NC(=O)C(=O)NN=C1CCC(C(C)(C)C)CC1)c1ccccc1 (configuration not stated) | 2.57% (inactive)
CCc1ccc(NC(=O)CC2C(=O)NCCN2C(=S)Nc2ccccc2)cc1 (configuration not stated) | 2.38% (inactive)
CSc1nnnn1-c1c(C)cc(C)cc1C | -8.98% (inactive)
Cc1ccc(-c2nc(SCC(=O)Nc3ccccc3OC(F)F)c3c(C)c(C(=O)O)sc3n2)cc1 | 34.5% (active)
Cc1cc2cc(CNC(=O)c3ccc(S(=O)(=O)N4CCOCC4)cc3)ccc2[nH]1 | -23.9% (inactive)
Cc1noc(C)c1CSc1nc2cc(S(=O)(=O)N3CCOCC3)ccc2o1 | 38.2% (active)
COCC(C)n1c(SCc2ccc(C(=O)OC)o2)nc2ccccc2c1=O (configuration not stated) | 56% (active)
CN(C)CCCN(Cc1cc2cc3c(cc2[nH]c1=O)OCCO3)C(=O)NC1CCCCC1 | 2.76% (inactive)

SMILES | inhibition
Cc1cccc(N(C)C(=O)c2cc3c(=O)[nH]c4ccc(C)cc4c3s2)c1 | -9.17% (inactive)
CC(C)(C)NC(=O)C(=O)NN=C1CCCCCCC1 | 39.2% (active)
O=C(Nc1ccc(Br)cc1)C1CCC(=O)N1Cc1ccccc1Cl (configuration not stated) | 7% (inactive)
Cc1cc(C(=O)NNC(=S)NC(C)c2ccccc2)cs1 (configuration not stated) | -0.45% (inactive)
O=S(=O)(NCCc1ccc(F)cc1)c1cccc2cccnc12 | 68.5% (active)
N#CCCCn1c(O)c(N=NC(=O)C(O)c2ccccc2)c2ccccc21 (configuration not stated) | 1.55% (inactive)
S=C(NCCc1ccccc1)N1CCn2cccc2C1c1ccncc1 (configuration not stated) | -2.42% (inactive)
NC(N)=NCCCc1cn(CC(=O)N2CCNCC2)nn1 | 0.73% (inactive)
O=C(NC(Cc1c[nH]c2ccccc12)C(=O)O)/C(=C/c1ccco1)NC(=O)c1ccccc1 (configuration not stated) | 1.5% (inactive)
S=c1[nH]nc(-c2ccco2)n1/N=C/c1ccccc1 | -0.4% (inactive)
O=C(NNC1=NCCC1)c1cccc(S(=O)(=O)N2CCCCC2)c1 | 6.05% (inactive)
COc1ccc(CNC(=O)C2CC(c3ccc(C(F)(F)F)cc3)=NO2)cc1 (configuration not stated) | 0.84% (inactive)
CC1CCN(CC(=O)c2c[nH]c3ccccc23)CC1 | -20.8% (inactive)
CC1CC1C(=O)OCC(=O)c1c(N)n(C)c(=O)n(C)c1=O (configuration not stated) | 1.81% (inactive)
CCc1nnc(NC(=O)Cc2cccs2)s1 | 28.2% (inactive)
COC(=O)[C@@H]1C[C@@]2(O)[C@H](O)[C@H](O)[C@H](O)C[C@H]2N1Cc1ccc(C)s1 | -1.88% (inactive)
Cc1ccc(SCC(=O)Nc2ccc3c(c2)OCCO3)cc1 | 0.94% (inactive)
CCOC(=O)c1cnc2[nH]c3ccccc3n2c1=O | 13.5% (inactive)
CCCn1nc(NS(=O)(=O)c2ccccc2)c2cc3cc(C)ccc3nc21 | 0.92% (inactive)
CCC(C)(C)NC(=O)/C=C/c1cc(OC)c(OC)c(S(=O)(=O)N2CCc3ccccc32)c1 | -2.6% (inactive)
Cc1ccc(C(=O)NC(=S)Nc2ccccc2C)cc1 | -1.48% (inactive)
COc1cc(C(=S)N2CCOCC2)ccc1O | -0.65% (inactive)
COCCn1c(C)cc(C(=O)CSc2nc3ccccc3c(=O)n2C(C)COC)c1C (configuration not stated) | -1.77% (inactive)
